Screening results (PubChem BioAssay)
The list is not random: actives were taken first. Their share in the collection is about 12%.
BAZ2B inh = inhibitors of human BAZ2B bromodomain | Q9UIF8 | hit rate 4.4% among 360,000 | Potency, µM (doses to about 114 µM), for the others: top-dose activity change, negative = inhibition, actives largely listed as inhibitors | AlphaScreen BAZ2B-H3K14Ac peptide displacement; further: on the % scale 0 is the no-effect control and ±100 the full control effect; nearly all actives have a fitted effect of over 60% in size
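Protein-peptide AlphaScreen: BAZ2B 50 nM, b-H3K14Ac 50 nM, 1x PBS pH 7.4 + 0.01% Tween-20. Preincubation 30 min RT; cpd 30 min RT (top 110 uM); beads 20 min RT, light-protected.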
Sfp inh = Sfp phosphopantetheinyl transferase inhibition | Biochemical Sfp PPTase activity, qHTS | AID 1490 | hit rate 3.5% among 310,000 | Q9F4F7 | Potency, µM, without a hit: largest response in the series, negative = inhibition, usual class: inhibitors;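 further: the enzyme is Sfp with the accession as filed and its product quenches rhodamine fluorescence; 0% = enzyme reaction without inhibitor and -100% = no enzyme wells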
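Fluorescence-quenching assay with 15 nM Sfp, 5 uM rhodamine-CoA and 12.5 uM BHQ-2-labelled ybbR peptide in pH 7.6 Hepes/MgCl2 buffer. Enzyme was pre-incubated with compound for 15 min at room temperature. Rate was taken from the 30-min fluorescence change (525/598 nm).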
HP1b chromo inh = inhibitors of HP1-beta chromodomain binding to methylated histone tails | AlphaScreen HP1-beta / biotin-H3K9me3 peptide binding | Potency, µM (doses to about 114 µM), without a hit: at the highest dose activity change, negative = inhibition, usual class: inhibitors | hit rate 0.56% among 390,000 | AID 540317; further: nearly all actives have a fitted effect of over 70% in size
Target sequence (P83916 whole entry, looked up): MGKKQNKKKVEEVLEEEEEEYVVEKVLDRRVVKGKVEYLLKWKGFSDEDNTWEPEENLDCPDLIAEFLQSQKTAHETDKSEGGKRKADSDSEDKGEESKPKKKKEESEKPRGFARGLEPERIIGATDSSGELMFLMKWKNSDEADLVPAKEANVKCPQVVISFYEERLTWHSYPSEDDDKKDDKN
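Compound inhibition of the preformed complex between 50 nM HP1-beta and 50 nM biotinylated H3K9me3 peptide was read by AlphaScreen. Buffer was PBS pH 7.4 with 0.01% Tween-20. Incubations ran 30 min at room temperature, with 10 ug/mL donor/acceptor beads.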
L3MBTL1 block = L3MBTL1 (human) inhibition; hit rate 0.66% among 230,000; Potency, µM (titrated, usually from 57.1 µM), inactives show at the highest dose activity, negative = inhibition, usual class: inhibitors; Q9Y468; AID 485360; AlphaScreen L3MBTL1–H3K9me1 peptide binding; further: on the % scale 0 is the no-effect control and ±100 the full control effect; nearly all actives have a fitted effect of over 60% in size
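L3MBTL1 50 nM + b-AHA-H3(1-15)K9me1 75 nM, 30 min RT; compound added, 30 min RT; streptavidin donor/Ni-chelate acceptor beads 10 ug/mL each final, 30 min RT dark; AlphaScreen read.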
JMJD2A Tudor = inhibitors of human JMJD2A Tudor domain; Potency, µM (doses to about 114 µM), for inactives: at the highest dose activity change, negative = inhibition, usual class: inhibitors; O75164; AlphaScreen JMJD2A-Tudor / H3K4me3 peptide binding; AID 504339; hit rate 4.4% among 390,000; further: on the % scale 0 is the no-effect control and ±100 the full control effect; nearly all actives have a fitted effect of over 50% in size
G9a block = inhibitors of human histone lysine methyltransferase G9a; AID 504332; Q96KQ7; G9a H3K9 monomethylation, AlphaScreen, 2 h; Potency, µM (top dose mostly 102 µM), for the others: top-dose activity, negative = inhibition, usual class: inhibitors; hit rate 8.8% among 350,000; further: on the % scale 0 is the no-effect control and ±100 the full control effect; nearly all actives have a fitted effect of over 75% in size
Target sequence (Q96KQ7 913-1193 limits assumed): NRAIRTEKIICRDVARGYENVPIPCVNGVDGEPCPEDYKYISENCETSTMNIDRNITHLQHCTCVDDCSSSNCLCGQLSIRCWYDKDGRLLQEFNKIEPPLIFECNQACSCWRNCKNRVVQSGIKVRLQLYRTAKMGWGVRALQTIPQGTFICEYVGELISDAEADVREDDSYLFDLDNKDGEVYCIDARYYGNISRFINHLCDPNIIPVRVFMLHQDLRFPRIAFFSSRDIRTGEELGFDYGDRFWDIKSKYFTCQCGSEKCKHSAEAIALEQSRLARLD
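Methyltransferase reactions run at room temperature for 2 h (20 nM enzyme, 500 nM biotin-H3K9 peptide, 20 uM SAM) after a 15 min compound preincubation; product detected by AlphaScreen beads and anti-H3K9me1 antibody.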
The depositor's hits bear a star; ? = inconclusive; · = no result shown; [ ] = another dose, or the depositor's remark. The call rests on the fitted dose curve; in most records, active means well fitted curve in the direction sought with a large enough effect; inconclusive means small, poorly fitted or top-dose-only effect, or another doubt; inactive means no such curve, though single readings can be large; an effect the other way counts as inactive or inconclusive. Potency means the concentration at half of the fitted maximal effect.

SMILES	BAZ2B inh	Sfp inh	HP1b chromo inh	L3MBTL1 block	JMJD2A Tudor	G9a block
CNC(=O)[C@@]1(C)C=C[C@@H](Cc2ccccc2)N1C(C)=O	·	14.6%	·	·	·	·
CCCCC(=O)Nc1ccccc1Oc1ccccc1	15.8%	2.5%	79.0%	33.9%	27.2%	47.7%
CCOC(=O)c1c(C)[nH]c(CCC(=O)NCc2cc(OC)c(OC)c(OC)c2)c1C	0.0%	·	21.8%[57 µM]	·	-13.3%	-0.9%[59 µM]
COc1cc(OC)c(OC)cc1/C=C1/Cc2ccccc2C1=O	3.7%	11.3%	81.8%	·	-21.8%	-8.8%[2.33 µM]
O=C(NNC(=S)Nc1ccc(Br)cc1)c1ccccc1	-16.9%	9.6%	17.3%	·	-24.2%	-24.9%
S=C(Nc1ccccc1)N1CCn2cccc2C1c1cccnc1 (configuration not stated)	-38.9%	1.2%	-11.5%	-11.5%	?	?
Cc1ccc(C2CC(=O)NC(SCCC(C)C)=C2C#N)cc1 (configuration not stated)	-3.3%	44.7µM*	?	·	-1.4%	31.6µM*
COCCn1nnnc1C(c1ccccc1)N1CCN(C)CC1 (configuration not stated)	-33.5%	6.6%	16.0%	-8.2%	?	?
COc1cccc(NC(=O)C(Cc2ccccc2)n2cccc2)c1 (configuration not stated)	?	18.6%	10.5%	·	-12.0%	-25.2%
COC1(c2ccccc2)NC(=S)NN=C1c1ccccc1 (configuration not stated)	-4.5%	-0.7%	11.6%	·	-21.0%	?
Cc1cccc(Oc2cc(NC(=O)Cn3cnc([N+](=O)[O-])n3)cc([N+](=O)[O-])c2)c1	?	20.8%	-18.5%	-17.2%	?	14.1µM*
Cc1ccc(NC(=O)Cn2c(-c3nonc3N)nc3ccccc32)c(Br)c1	-1.5%	·	26.7%	·	-14.8%	6.9%[59 µM]
CCOc1ccc(Oc2nc(NCC(C)C)nc(NC(C)(C)C)n2)nn1	-3.5%	·	37.4%	·	-0.9%	-1.0%[59 µM]
Cc1ccsc1/C=N/Nc1ncc(Cl)cc1Cl	-7.0%	11.3%	45.6%	·	-24.0%	35.0%[59 µM]
Cc1ccc(CNC(=O)CN2CCCC(C)C2)cc1 (configuration not stated)	35.2%	1.9%	20.3%	·	-3.8%	12.6%
C=CCSCC=C	·	3.8%	·	·	·	-30.4%[2.33 µM]
COc1cc(C(=O)Nc2cccc(OCc3cc(=O)n4cc(C)sc4n3)c2)cc(OC)c1OC	-7.4%	·	40.1%	·	-9.9%	-18.5%[59 µM]
COc1cc(NC(=S)NCCc2ccc(S(N)(=O)=O)cc2)c(OC)cc1Cl	?	15.8µM*	14.4%	-3.1%[2.29 µM]	-11.3%	?
COc1cccc(/C=C/C(=C2/C(=O)N(c3ccccc3)N=C2C)c2ccccc2)c1OC	4.47µM*	3.0%	-35.5%	13.1%	?	1.41µM*
O=C(C1CCCN(Cc2ccc3c(c2)OCO3)C1)N1CCCC1 (configuration not stated)	56.2µM*	-11.7%	?	1.8%	39.8µM*	10µM*
COc1ccc(C2=NOC(C(=O)Nc3ccc4c(c3)OCO4)C2)cc1OC (configuration not stated)	·	5.4%	16.9%	·	-26.4%	50.1µM*
C#CC[N+]1(CC#Cc2ccccc2)CCCCC1	-5.1%	19.6%	48.3%	·	-1.4%	19.2%[59 µM]
CCOc1ccccc1CNC(=O)c1cccc(NC(=O)c2nsc3ccccc23)c1	1.4%	·	25.4%[57 µM]	·	-10.4%	-8.4%[59 µM]
Fc1ccc(-c2cc(-c3nc(-c4ccc(Cl)cc4)no3)[nH]n2)cc1	3.9%	·	7.6%	·	-14.0%	11.6%[59 µM]
COc1ccc(C2/C(=C(\O)c3ccc4c(c3)OCCO4)C(=O)C(=O)N2Cc2cccnc2)cc1 (configuration not stated)	-4.8%	9.6%	43.7%	·	3.1%	-95.3%
SMILES	BAZ2B inh	Sfp inh	HP1b chromo inh	L3MBTL1 block	JMJD2A Tudor	G9a block
CCOC(=O)c1ccc(N/N=C/c2cc(Br)cc([N+](=O)[O-])c2O)cc1	?	17.9%	?	?	10µM*	0.562µM*
CCN(CC)c1ccc(NC(=O)Cn2cc3c(n2)CCC(C)C3)c(C)c1 (configuration not stated)	?	-25.7%	?	-13.9%	?	4.47µM*
CCOC(=O)c1cnc(NCc2ccccc2OC)c2ccccc12	119.5%	·	68.5%[57 µM]	·	61.4%	56.9%[59 µM]
COCCn1nnnc1C(c1ccc(OC)cc1OC)N1CCN(c2ccccc2F)CC1 (configuration not stated)	?	10.1%	21.4%	1.1%	-17.6%	56.2µM*
CCC1=NN2C(=N)/C(=C\c3ccc(SCc4ccco4)o3)C(=O)N=C2S1	50.1µM*	44.7µM*	-15.3%	·	?	7.08µM*
COCCCNC(=S)NNC(=O)c1cc(-c2ccncc2)nc2ccccc12	-12.4%	7.8%	45.0%	·	-4.4%	·
C=C(C)CNC(=S)Nc1sc2c(c1C(=O)OCC)CC(C)(C)OC2	8.9%	39.8µM*	-35.6%	17.7%	?	14.1µM*
O=[N+]([O-])c1cccc(OCCCN2CCC(Cc3ccccc3)CC2)c1	·	·	-14.8%	·	79.4µM*	·
COc1ccc(CNC(=O)C2CCN(S(=O)(=O)c3cn(C)cn3)CC2)cc1	-8.9%	·	40.1%	·	1.7%	-2.2%[12.7 µM]
Cc1ccc(-c2cn3cccnc3n2)cc1NC(=O)Nc1ccc(F)cc1	2.7%	·	65.8%	·	-16.4%	33.9%[59 µM]
C(=Nc1ccc(Nc2ccccc2)cc1)c1ccc2ccccc2c1	35.5µM*	44.7µM*	?	?	?	1.58µM*
Cc1sc2ncnc(SCC(=O)NC(=O)NCc3ccco3)c2c1C	?	-22.3%	0.0%	?	-27.7%	50.1µM*
CCCCN(C(=O)C1CC(=O)N(CCc2ccc(OC)c(OC)c2)C1)c1c(N)n(CCCC)c(=O)[nH]c1=O (configuration not stated)	-22.7%	·	18.4%	-0.6%	-3.8%	15.8µM*
COc1cccc(-n2c(SCc3ccccc3C)nc3c([nH]c4ccccc43)c2=O)c1	-3.4%	·	7.8%[57 µM]	·	-23.2%	-30.3%[59 µM]
CC(C)(C)C(CCl)C(=O)NN=C(c1ccccc1)c1ccccc1 (configuration not stated)	?	·	49.2%	15.1%	100µM*	-29.3%[2.33 µM]
Cc1ccc2nc(N(Cc3cccnc3)C(=O)COc3ccccc3)sc2c1	-4.3%	·	27.0%	·	-11.7%	6.3%[59 µM]
O=C(c1cc2nc(-c3ccc(Cl)cc3)cc(C(F)(F)F)n2n1)N1CCOCC1	4.3%	1.7%	80.7%	1.6%	-0.3%	·
CCCNC(=O)c1ccc(N2CCC3(CC2)CC(c2ccccc2)=NO3)c(NC(=O)c2ccco2)c1	-3.4%	-5.0%	17.9%	-1.1%	-14.1%	·
